NPC1 prom act: activates the NPC1 promoter | Huh7 NPC1 promoter luciferase reporter, 24 h | Potency, µM (series often up to 9.22 µM), without a hit: at the highest dose activation, usual class: activators | 320,000 compounds, 2.4% hits | AID 485313; note: % of control where 0% means no effect; nearly all actives have a fitted effect of over 60% in size
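Huh7 reporter cells (NPC1 promoter driving luciferase) are dosed with compound for 24 h at 37 °C, 5% CO2; luciferase detection reagent is then added and luminescence measured after 10 min at ambient temperature.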
Rab9 prom act: activates the Rab9 promoter; Potency, µM (titrated, usually from 9.22 µM), inactives show top-dose activation, negative = inhibition, hits mostly activators; AID 485297; Huh7 Rab9 promoter-luciferase reporter, luminescence, 24 h; 320,000 compounds, 2.8% hits; note: % of control where 0% means no effect; nearly all actives have a fitted effect of over 60% in size
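Measured in stably transfected Huh7 cells bearing a Rab9 promoter–luciferase construct: 24 h compound treatment at 37 °C, followed by luminescence detection.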
FLuc modulator: firefly luciferase modulation, counter-screen for miR-21 project. P08659. purified FLuc, Km substrates, luminescence inhibition. Potency, µM (doses to about 57.5 µM), for inactives: top-dose activity change, negative = inhibition, most hits filed as inhibitors. 360,000 compounds, 6.9% hits;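 note: plate controls were vehicle for no effect and reference inhibitor for full effect; nearly all actives have a fitted effect of over 55% in size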
Target sequence (P08659 whole entry, looked up): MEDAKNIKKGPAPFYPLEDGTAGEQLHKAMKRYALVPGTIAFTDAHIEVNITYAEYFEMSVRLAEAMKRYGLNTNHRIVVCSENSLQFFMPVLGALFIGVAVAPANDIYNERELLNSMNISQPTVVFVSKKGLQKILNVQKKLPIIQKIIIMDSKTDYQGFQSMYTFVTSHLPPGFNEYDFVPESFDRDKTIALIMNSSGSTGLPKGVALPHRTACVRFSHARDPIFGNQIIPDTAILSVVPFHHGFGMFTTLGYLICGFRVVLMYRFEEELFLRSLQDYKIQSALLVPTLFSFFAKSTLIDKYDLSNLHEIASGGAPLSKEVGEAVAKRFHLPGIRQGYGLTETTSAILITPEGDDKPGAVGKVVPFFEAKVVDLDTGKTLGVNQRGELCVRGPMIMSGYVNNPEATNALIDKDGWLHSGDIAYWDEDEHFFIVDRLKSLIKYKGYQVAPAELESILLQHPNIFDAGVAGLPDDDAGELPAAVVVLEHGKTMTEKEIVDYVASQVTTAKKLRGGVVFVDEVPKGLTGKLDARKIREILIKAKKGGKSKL
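Purified P. pyralis luciferase (10nM final) with 10uM D-luciferin and 10uM ATP (Km levels) in 50mM Tris acetate pH 7.5, 10mM Mg acetate, 0.01% Tween-20, 0.05% BSA; qHTS 6-point titration, ~60 µM downward; luminescence read.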
KinaseGlo FLuc: counter-screen: inhibitors of Kinase-Glo firefly luciferase. Potency, µM (top dose mostly 38.3 µM), without a hit: at the top dose activity change, negative = inhibition, usual class: inhibitors. 200,000 compounds, 0.28% hits. Kinase-Glo luciferase, ATP luminescence, 8 min; note: % is set by controls: 0 for no effect and ±100 for the full control effect; nearly all actives have a fitted effect of over 60% in size
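Kinase-Glo luciferase light output from ATP and luciferin was measured with 10 uM ATP, within the enzyme's linear range. Buffer: 50 mM imidazole pH 7.2, 50 mM KCl, 7 mM MgCl2, 0.01% Tween 20, 0.05% BSA; luminescence read after 8 min at ambient temperature.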
SMN2 splice enh: increases expression of the SMN2 splice variant | HEK293 SMN2-luciferase splicing reporter, luminescence, 30-36 h | Potency, µM (doses to about 46.1 µM), inactives show top-dose activity change, positive = activation, hits mostly activators | 210,000 compounds, 2.8% hits | AID 1458; note: % of control where 0% means no effect; nearly all actives have a fitted effect of over 55% in size
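qHTS luciferase splicing reporter: luminescence rises when SMN2 exon 7 is included in transfected HEK293 cells. Compound exposure lasted 30-36 h at 37C, with 4.5 mM final sodium butyrate as control, followed by a ONE-Glo read.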
ELG1 genotoxic: inducers of genotoxicity in HEK293T ELG1-luciferase cells | 330,000 compounds, 1.3% hits | AID 504466 | Potency, µM (doses to about 46 µM), without a hit: top-dose activity change, positive = activation, hits mostly activators | HEK293T ELG1-luciferase reporter, luminescence, 16 h; note: % of control where 0% means no effect; nearly all actives have a fitted effect of over 60% in size
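HEK293T cells expressing luciferase-tagged ELG1 were exposed to compound or DMSO vehicle for 16 hr at 37 °C and 5% CO2. Luciferase activity was then measured with ONE-Glo after 30 min at room temperature.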
* = called active by the depositor; ? = inconclusive; · = no result shown; [ ] = another dose, or the depositor's remark. Most compounds without a hit are left out; they make up all but 7.5% or so of the library. Calls come from the whole dose curve; as a rule, active = well fitted curve in the direction sought with a large enough effect; inconclusive = small, poorly fitted or top-dose-only effect, or another doubt; inactive = no such curve, though single readings can be large; an effect the other way counts as inactive or inconclusive. Potency is the fitted concentration of half-maximal effect.

SMILES	NPC1 prom act	Rab9 prom act	FLuc modulator	KinaseGlo FLuc	SMN2 splice enh	ELG1 genotoxic
COc1ccc(-n2ncc(C(=O)Nc3cccc(C(F)(F)F)c3)c2C2CCN(C(=O)OC(C)(C)C)CC2)cc1	·	·	-0.3%	·	·	·
CCN(CC)c1ccc(NC(=O)c2ccccc2OCC(=O)OC)cc1	17.2%	19.1%	21.3µM*	0.5%	12.2%	-1.4%
CN1CCN(CC(=O)Nc2cccc3ccccc23)CC1	·	·	·	-6.0%[7.66 µM]	-4.4%[9.22 µM]	·
CCOc1ncccc1C(=O)Nc1c(C)n(C)n(-c2ccccc2)c1=O	2.0%	3.5%	3.5%	·	·	15.8%
COc1ccc(Cc2nc3ccc(C(=O)NCCc4ccc(OC)c(OC)c4)cc3o2)cc1	·	·	1.5%	·	·	·
O=C(Nc1ccc(NC(=O)c2ccco2)c(Cl)c1)c1ccccc1	25.2%	?	?	-18.8%	·	?
CC(=O)N1CCC[C@@]2(CCN(Cc3ccccc3)C2)C1	·	·	·	0.7%	-8.5%	·
CC(C)(C)c1ccc(OCCC(=O)OCC(=O)NC(=O)NC2CCCC2)cc1	-0.4%	16.2%	?	·	·	-43.6%
CCOc1ccc(NC(=O)CSc2nc(C)c(C(=O)Nc3ccccc3)c(-c3ccc(Cl)cc3)c2C#N)cc1	·	·	-2.1%	·	-5.9%	·
Cc1ccc(N/N=C2\CC(=O)c3ccccc32)cc1Cl	2.3%	15.6%	9.53µM*	·	·	?
CCOC(=O)c1c(C)[nH]c(CCC(=O)Nc2cc(C)cc(C)c2)c1C	·	·	-9.5%	·	·	·
C/C(=N\N=C\c1ccc(N(C)C)cc1)c1cccc([N+](=O)[O-])c1	3.55µM*	2.82µM*	2.13µM*	-11.9%	14.1µM*	?
CC(=O)NCCN=C(C)c1sc2ccccc2c1O	?	?	?	2.6%	?	11.2%
N#Cc1ccc(C(=O)Nc2nc3ccccc3[nH]2)cc1	1.78µM*	1.78µM*	2.39µM*	·	·	?
O=C(NC1CCCCC1)c1noc2c1CCCCC2	2.24µM*	2.51µM*	9.53µM*	-4.7%	12.6µM*	9.2µM*
CCCCCCOc1ccc(/C(N)=N/O)cc1	2.51µM*	1.58µM*	12µM*	-4.8%	25.6%	?
Cc1ccc(-c2cc(C(=O)NC3CCCC3)no2)cc1	0.562µM*	2µM*	2.13µM*	·	·	?
CCOC(=O)C1CCN(C(=O)Cn2nc(CC)n3c(cc4occc43)c2=O)CC1	·	·	-2.8%	·	-1.3%	·
CCOc1cc(C(=O)Nc2nnc(C)s2)cc(OCC)c1OCC	0.5%	-5.7%	10.1%	1.6%	?	-0.4%
COc1ccccc1-n1c(C)cc(/C=C2/C(=N)N3C(=NC2=O)SN=C3S(C)(=O)=O)c1C	?	?	0.675µM*	-1.8%	-13.5%	?
Cc1ccc2nc(-c3ccncc3)c(Nc3ccccc3)n2c1	-0.6%	-0.2%	0.0%	0.1%	17.8µM*	-0.9%
Cc1ccc2[nH]c3ccccc3c(=O)c2c1	?	16.8%	16.9µM*	·	·	14.4%
